The record followed here is PubChem BioAssay (EPA / NIEHS).

The structures appear in SMILES notation. Calls of active or inactive are those of the source. The calls were made as follows: active = hit-call score of the fitted dose curve at least 0.9, where 1 is the maximum; inactive = score below 0.9.

Conditions in all cases: mRNA level, 48 h; actives raise or lower the signal
Read-out in test [1]: Early growth response protein 1 (EGR1) transcription factor, EGR1 (gene 1958)
As to the kind of experiment: LTEA_HepaRG_EGR1: Life Technologies and Expression Analysis (LTEA) Assay for Early growth response protein 1 (EGR1) transcription factor using HepaRG (AID 2283490). In a few lines: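 Read-out is EGR1 mRNA level by qRT-PCR, normalized to three housekeeping genes and analysed for gain or loss of signal against 0.5% DMSO. Source cells: human HepaRG, treated 48 h at up to 100 uM in half-log dilutions.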

Read-out in test [2]: Ezrin (EZR), EZR (gene 7430)
As to the kind of experiment: LTEA_HepaRG_EZR: Life Technologies and Expression Analysis (LTEA) Assay for Ezrin (EZR) using HepaRG (AID 2283491). In a few lines:
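HepaRG, 48 h chemical exposure, 8-pt half-log series from 100 uM, 0.5% DMSO vehicle, duplicates. Read-out: EZR mRNA by TaqMan qRT-PCR (Fluidigm array), housekeeping-normalized; bidirectional curve fit vs DMSO baseline.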

Read-out in test [3]: Cytochrome P450 3A7 (Homo sapiens) (UniProt P24462)
Description: LTEA_HepaRG_CYP3A7: Life Technologies and Expression Analysis (LTEA) Assay for CYP3A7 using HepaRG (AID 2283492). The gist of the method:
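Differentiated HepaRG cells in serum-free induction medium exposed 48 h in duplicate to 8-point half-log series from 100 uM top in 0.5% DMSO. CYP3A7 mRNA by qRT-PCR, normalized to ACTB/GAPDH/POLR2A, bidirectional fit versus DMSO.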

Read-out in a further test: CYP3A5 (gene 1577)
As to the kind of experiment: LTEA_HepaRG_CYP3A5: Life Technologies and Expression Analysis (LTEA) Assay for CYP3A5 using HepaRG (AID 2283493). In a few lines: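 HepaRG plated 48 h, switched to serum-free induction medium, chemicals added 48 h (max 100 uM, half-log, 0.5% DMSO). RNA isolated; CYP3A5 by TaqMan qRT-PCR. Gain/loss vs DMSO.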

Read-out in test [4]: Fatty Acid-Binding Protein 1 (FABP1), FABP1 (gene 2168)
As to the kind of experiment: LTEA_HepaRG_FABP1: Life Technologies and Expression Analysis (LTEA) Assay for Fatty Acid-Binding Protein 1 (FABP1) using HepaRG (AID 2283494). In a few lines:
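HepaRG, 48 h post-plating switched to serum-free induction medium, then dosed 48 h (duplicate, 8 pts, ≤100 uM, 0.5% DMSO). RNA → Fluidigm TaqMan qRT-PCR, FABP1 normed to ACTB/GAPDH/POLR2A. Bidirectional curve fit vs DMSO.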

Read-out in test [5]: Cytochrome P450 4A22 (Homo sapiens) (UniProt Q5TCH4)
Description: LTEA_HepaRG_CYP4A22: Life Technologies and Expression Analysis (LTEA) Assay for Cytochrome P450 4A22 (CYP4A22) using HepaRG (AID 2283495). In a few lines:
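Differentiated HepaRG cells in serum-free induction medium exposed 48 h in duplicate to eight half-log concentrations up to 100 uM in 0.5% DMSO. CYP4A22 mRNA quantified by TaqMan qRT-PCR, normalized to ACTB, GAPDH and POLR2A; bidirectional fit versus DMSO.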

Read-out in test [6]: Cytochrome P450 7A1 (Homo sapiens) (UniProt P22680)
As to the kind of experiment: LTEA_HepaRG_CYP7A1: Life Technologies and Expression Analysis (LTEA) Assay for Cytochrome P450 7A1 (CYP7A1) using HepaRG (AID 2283496). The gist of the method:
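HepaRG cells plated 48 h, then switched to serum-free induction medium and exposed in duplicate for 48 h to 8-point half-log series from 100 uM in 0.5% DMSO. CYP7A1 mRNA by qRT-PCR (TaqMan), normalized to ACTB/GAPDH/POLR2A; bidirectional fit versus DMSO.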

Read-out in test [7]: Glutathione S-Transferase (GSTA2), GSTA2 (gene 2939)
Description: LTEA_HepaRG_GSTA2: Life Technologies and Expression Analysis (LTEA) Assay for Glutathione S-Transferase (GSTA2) using HepaRG (AID 2283497). In a few lines:
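HepaRG, 48 h dosing, 8-pt half-log CRC from 100 uM, 0.5% DMSO vehicle, n=2; RNA → Fluidigm TaqMan qRT-PCR; GSTA2 vs ACTB/GAPDH/POLR2A; gain/loss fit vs DMSO.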

Read-out in test [8]: Glutamate-cysteine ligase catalytic (GCLC), GCLC (gene 2729)
As to the kind of experiment: LTEA_HepaRG_GCLC: Life Technologies and Expression Analysis (LTEA) Assay for Glutamate-cysteine ligase catalytic (GCLC) using HepaRG (AID 2283498). In a few lines: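 Read-out is GCLC transcript level by Fluidigm-based TaqMan qRT-PCR, normalized to three housekeeping genes and fitted in both directions relative to 0.5% DMSO. Human HepaRG cells received chemicals for 48 h, up to 100 uM.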

Read-out in test [9]: growth arrest and DNA damage 45 (GADD45G), GADD45G (gene 10912)
As to the kind of experiment: LTEA_HepaRG_GADD45G: Life Technologies and Expression Analysis (LTEA) Assay for growth arrest and DNA damage 45 (GADD45G) using HepaRG (AID 2283499). In a few lines: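 Differentiated human HepaRG cells, 48 h post-plating, exposed 48 h in serum-free induction medium to 8 half-log concentrations (top 100 uM, 0.5% DMSO) in duplicate. GADD45G mRNA measured by Fluidigm TaqMan qRT-PCR, normalized to ACTB, GAPDH, POLR2A; bidirectional fit versus DMSO.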

Read-out in test [10]: Glutamate-cysteine ligase regulatory (GCLM), GCLM (gene 2730)
Description: LTEA_HepaRG_GCLM: Life Technologies and Expression Analysis (LTEA) Assay for Glutamate-cysteine ligase regulatory (GCLM) using HepaRG (AID 2283500). In a few lines:
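Cells were plated, cultured 48 h, switched to serum-free induction medium, then dosed in duplicate for 48 h at eight half-log concentrations up to 100 uM. RNA was then profiled by qRT-PCR; gain or loss versus DMSO was fitted.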

Read-out in test [11]: Glutathione S-transferase M3 (GSTM3), GSTM3 (gene 2947)
Description: LTEA_HepaRG_GSTM3: Life Technologies and Expression Analysis (LTEA) Assay for Glutathione S-transferase M3 (GSTM3) using HepaRG (AID 2283501). In a few lines:
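Differentiated human HepaRG cells were exposed in duplicate for 48 h in serum-free induction medium, 8 points from 100 uM top in half-log steps, 0.5% DMSO. GSTM3 mRNA was measured by TaqMan qRT-PCR, normalized to ACTB, GAPDH and POLR2A; bidirectional fit versus DMSO.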

Read-out in test [12]: Heat shock 70 kDa protein 1 (HSPA1A), gene 3303
Description: LTEA_HepaRG_HSPA1A: Life Technologies and Expression Analysis (LTEA) Assay for Heat shock 70 kDa protein 1 (HSPA1A) using HepaRG (AID 2283502). In a few lines: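 Readout is HSPA1A transcript level by microfluidic qRT-PCR, normalized to three housekeeping genes and analysed for gain or loss of signal relative to 0.5% DMSO. Human HepaRG cultures received test chemicals for 48 h at up to 100 uM.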

Read-out in test [13]: Hypoxia-inducible factor 1-alpha (Homo sapiens) (UniProt Q16665)
As to the kind of experiment: LTEA_HepaRG_HIF1A: Life Technologies and Expression Analysis (LTEA) Assay for Hypoxia-inducible factor 1 (HIF1A) Trancription factor using HepaRG (AID 2283503). The gist of the method: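 Differentiated HepaRG cells in serum-free induction medium exposed 48 h, in duplicate, to 8-point half-log series from 100 uM in 0.5% DMSO. HIF1A mRNA measured by TaqMan qRT-PCR, normalized to ACTB/GAPDH/POLR2A, fitted bidirectionally versus DMSO.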

Read-out in test [14]: 3-Hydroxy-3-Methylglutaryl-CoA Synthase 2 (HMGCS2), HMGCS2 (gene 3158)
Description: LTEA_HepaRG_HMGCS2: Life Technologies and Expression Analysis (LTEA) Assay for 3-Hydroxy-3-Methylglutaryl-CoA Synthase 2 (HMGCS2) using HepaRG (AID 2283504). In a few lines:
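Human HepaRG cells in serum-free induction medium were exposed in duplicate for 48 h to 8-point half-log series from 100 uM top in 0.5% DMSO. HMGCS2 mRNA measured by TaqMan qRT-PCR, normalised to ACTB, GAPDH, POLR2A; bidirectional fit versus DMSO.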

Read-out in a further test: HGF (gene 3082)
As to the kind of experiment: LTEA_HepaRG_HGF: Life Technologies and Expression Analysis (LTEA) Assay for Hepatocyte Growth Facto (HGF) using HepaRG (AID 2283505). The gist of the method: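 Differentiated HepaRG cells in serum-free induction medium exposed 48 h in duplicate, 8 half-log concentrations from 100 uM in 0.5% DMSO. HGF mRNA by qRT-PCR, normalised to ACTB, GAPDH, POLR2A; bidirectional fitting.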

Read-out in test [15]: Insulin Like Growth Factor 1 (IGF1), IGF1 (gene 3479)
As to the kind of experiment: LTEA_HepaRG_IGF1: Life Technologies and Expression Analysis (LTEA) Assay for Insulin Like Growth Factor 1 (IGF1) using HepaRG (AID 2283506). The gist of the method:
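HepaRG, plated 48 h, then switched to serum-free induction media; test chemical 8-pt half-log from 100 uM (0.5% DMSO), duplicate, 48 h. Lysis in RLT, TaqMan qRT-PCR, norm. ACTB/GAPDH/POLR2A. Bidirectional fit vs DMSO.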

Read-out in test [16]: Intercellular Adhesion Molecule 1 (ICAM1), ICAM1 (gene 3383)
As to the kind of experiment: LTEA_HepaRG_ICAM1: Life Technologies and Expression Analysis (LTEA) Assay for Intercellular Adhesion Molecule 1 (ICAM1) using HepaRG (AID 2283507). The gist of the method:
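Differentiated human HepaRG cells in serum-free induction medium exposed 48 h in duplicate to 8 half-log concentrations (top 100 uM, 0.5% DMSO). ICAM1 mRNA quantified by TaqMan qRT-PCR, normalized to ACTB, GAPDH and POLR2A; bidirectional fitting versus DMSO.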

Read-out in test [17]: Insulin-like growth factor-binding protein 1 (IGFBP1), IGFBP1 (gene 3484)
As to the kind of experiment: LTEA_HepaRG_IGFBP1: Life Technologies and Expression Analysis (LTEA) Assay for Insulin-like growth factor-binding protein 1 (IGFBP1) using HepaRG (AID 2283508). The gist of the method: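 HepaRG cells, plated 48 h then switched to serum-free induction medium, exposed in duplicate for 48 h to 8-point half-log series from 100 uM in 0.5% DMSO. mRNA measured by qRT-PCR, normalized to ACTB/GAPDH/POLR2A; bidirectional fit versus DMSO.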

Read-out in test [18]: Interleukin 6 (IL6), IL6 (gene 3569)
Description: LTEA_HepaRG_IL6: Life Technologies and Expression Analysis (LTEA) Assay for Interleukin 6 (IL6) using HepaRG (AID 2283509). In a few lines:
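HepaRG, ~100,000 cells/well, 48 h pre-culture; serum-free induction medium; cmpd 8-pt half-log from 100 uM, 0.5% DMSO, duplicate, 48 h. Lysis in RLT, TaqMan qRT-PCR; gain or loss vs DMSO.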

Sequence of Hypoxia-inducible factor 1-alpha (Homo sapiens) (Q16665 whole entry, looked up): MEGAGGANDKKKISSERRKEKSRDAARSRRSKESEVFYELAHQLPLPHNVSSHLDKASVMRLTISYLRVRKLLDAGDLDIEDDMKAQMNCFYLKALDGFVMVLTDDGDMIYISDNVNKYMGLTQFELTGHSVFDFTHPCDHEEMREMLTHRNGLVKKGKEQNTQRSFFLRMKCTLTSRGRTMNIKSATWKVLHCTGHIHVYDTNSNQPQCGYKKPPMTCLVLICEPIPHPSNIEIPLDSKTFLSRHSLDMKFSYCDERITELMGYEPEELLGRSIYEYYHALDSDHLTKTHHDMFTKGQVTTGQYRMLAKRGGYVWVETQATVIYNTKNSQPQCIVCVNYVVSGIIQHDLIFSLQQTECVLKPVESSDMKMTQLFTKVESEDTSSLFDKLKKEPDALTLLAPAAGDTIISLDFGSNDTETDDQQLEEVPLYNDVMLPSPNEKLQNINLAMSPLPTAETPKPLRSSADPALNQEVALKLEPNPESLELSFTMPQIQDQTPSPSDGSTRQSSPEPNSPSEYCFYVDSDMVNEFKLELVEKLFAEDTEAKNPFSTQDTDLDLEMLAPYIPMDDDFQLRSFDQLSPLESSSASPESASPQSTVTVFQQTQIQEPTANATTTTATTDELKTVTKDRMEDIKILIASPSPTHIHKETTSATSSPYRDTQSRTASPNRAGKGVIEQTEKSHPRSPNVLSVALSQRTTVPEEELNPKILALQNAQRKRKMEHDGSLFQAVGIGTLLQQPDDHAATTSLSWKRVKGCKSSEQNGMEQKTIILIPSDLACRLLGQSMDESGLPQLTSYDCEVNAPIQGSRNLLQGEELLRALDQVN
Sequence of Cytochrome P450 3A7 (Homo sapiens) (P24462 whole entry, looked up): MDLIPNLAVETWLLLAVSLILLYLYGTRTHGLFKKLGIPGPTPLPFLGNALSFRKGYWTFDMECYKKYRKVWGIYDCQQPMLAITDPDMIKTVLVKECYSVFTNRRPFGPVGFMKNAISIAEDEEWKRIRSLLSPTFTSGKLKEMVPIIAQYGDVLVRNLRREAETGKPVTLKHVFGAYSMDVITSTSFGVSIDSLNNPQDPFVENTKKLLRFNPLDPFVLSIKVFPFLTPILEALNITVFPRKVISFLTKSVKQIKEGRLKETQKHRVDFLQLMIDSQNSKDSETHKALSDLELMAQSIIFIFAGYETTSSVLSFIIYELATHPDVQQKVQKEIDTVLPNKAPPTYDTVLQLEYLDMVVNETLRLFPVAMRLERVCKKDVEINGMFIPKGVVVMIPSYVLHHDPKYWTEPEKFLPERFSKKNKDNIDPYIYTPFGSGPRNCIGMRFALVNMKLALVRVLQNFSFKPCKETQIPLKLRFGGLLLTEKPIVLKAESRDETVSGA

As to `Nc1c(Cl)c(Cl)nc(C(=O)O)c1Cl`, the molecule was called inactive (in test [1]; in test [2]; in test [3]; with CYP3A5 (gene 1577); in test [4]; in test [5]). Further, the molecule was called inactive in test [6], in test [7], in [8], in [9], in test [10] and in [11]. Moreover, the molecule was called inactive (in test [12]; in test [13]; in test [14]; with HGF (gene 3082); in test [15]; in test [16]). In addition, the molecule was called inactive in test [17] and in [18].

Turning to `COc1cc(OC)nc(NC(=O)NS(=O)(=O)c2ncccc2OCC(F)(F)F)n1`, the outcome (in [1]; in test [3]; with CYP3A5 (gene 1577); in [4]; in test [6]; in test [7]) was inactive. Further, the outcome (in test [8]; in [10]; in [11]; in test [13]; in test [14]; with HGF (gene 3082)) was inactive. For the same molecule, the molecule was called inactive in [15], in test [16], in test [17] and in test [18]. Further, the AC50 in test [2] is 239 nM (active); in test [5] it was 628 nM (active); in test [9], 190 nM (active).

In the case of `COP(=S)(OC)SCn1nnc2ccccc2c1=O`, the molecule was classed as inactive (in test [1]; in [2]; in [3]; in the test with CYP3A5 (gene 1577); in [4]; in test [5]). The result in [6], in [7], in test [8], in [9], in [10] and in test [11] was inactive. In addition, the call (in test [12]; in test [13]; in [14]; with HGF (gene 3082); in test [15]; in [16]) was inactive. Besides, the molecule was classed as inactive in test [17] and in test [18].

In general, AC50 refers to the concentration giving half of the maximal activity seen.
